The text below walks through data of PubChem BioAssay (Tox21).

The structures appear in SMILES notation. Unmarked numbers belong to inactive results. The source made the active and inactive calls. Calls come from the whole dose curve; as a rule, active = well fitted curve in the direction sought with a large enough effect in the repeat runs; inconclusive = weak or mixed curves; inactive = flat fitted curve, though single readings scatter.
% is set by controls: 0 for no effect and ±100 for the full control effect.

This assay can be described thus: qHTS assay to test for compound auto fluorescence at 590 nm (red) in HEK293 cell free culture (AID 720683). The note with it: cell-free medium autofluorescence, Ex540/Em590 red; series mostly up to 91.3 µM. The text has this:
U.S. Tox21 Program National Center for Advancing Translational Sciences [NCATS] NIH Chemical Genomics Center [NCGC] U.S. Environmental Protection Agency [EPA] National Institutes of Environmental Health Sciences [NIEHS] National Toxicology Program [NTP] U.S. Food and Drug Administration [FDA] Tox21 Assay Overview: Compound auto fluorescence often interferes with screening of the compound library against various biological targets and signaling pathways. Some of these compounds may have fluorophoric properties. Such properties may interfere with the assay outputs resulting in false positives and/or negatives. To decrease such complications and ensure the compound activities are relevant in terms of biological response, the Tox21 10K compound library was screened for auto fluorescence. From the fluorophores used as reporter signals in our screening assays, the auto fluorescence equivalencies of compounds against three fluorophores have been evaluated: Triamterene, Fluorescein and Rose Bengal sodium for blue, green and red fluorescence, respectively. The fluorescence intensities were measured using Excitation/Emission wavelengths at 405/460nm, 485/535nm and 540/590nm for blue, green and red labels, respectively. This assay includes the red fluorescence data.
Tox21 Assay Protocol Summary: 5 uL of culture medium (DMEM containing 10% FBS) per well was dispensed into black wall/clear bottom 1536-well plates using a Multidrop Combi Dispenser (ThermoFisher Scientific, Waltham, MA). After 23 nL compound or DMSO vehicle was transferred into assay plate by a pintool work station (Kalypsys, San Diego, CA), fluorescence intensities in the assay plates were measured by an Envision (PerkinElmer, Shelton, CT) plate reader using three labels for measuring blue, green and red fluorescence at […] 460, 535 and 590nm respectively.
For `O=C(NC(Cc1cc(=O)[nH]c2ccccc12)C(=O)O)c1ccc(Cl)cc1` (stereo not given), the call was inactive.

With `CCN(Cc1cccc(S(=O)(=O)O)c1)c1ccc(C(=C2C=CC(=[N+](CC)Cc3cccc(S(=O)(=O)O)c3)C=C2)c2ccccc2S(=O)(=O)[O-])cc1`, the compound was called inactive.

As for `Cc1ccc(Cl)cc1N`, the result was inactive.

With `O=C(c1ccccc1)C1CCC1`, the outcome was inactive.

As to `[Cl][Nd]([Cl])[Cl]`, the outcome was inactive.

For the compound `COc1ccc(CCN(C)CCCN2CCc3cc(OC)c(OC)cc3CC2=O)cc1OC`, the compound was classed as inactive.

As to `CC(C)N=C=NC(C)C`, the call was inactive.

For the compound `C/C(C=O)=C\c1ccccc1`, the compound was classed as inactive.

For the compound `O=C(O)CCC(=O)OC[C@@H](NC(=O)C(Cl)Cl)[C@H](O)c1ccc([N+](=O)[O-])cc1`, the outcome was inactive.

`CCN(CC)c1ccc(C(=C2C=CC(=[N+](CC)CC)C=C2)c2ccc(S(=O)(=O)O)cc2S(=O)(=O)[O-])cc1`: the compound was classed as inactive.

Regarding `Cc1cc(CCC(=O)OCCOCCOCCOC(=O)CCc2cc(C)c(O)c(C(C)(C)C)c2)cc(C(C)(C)C)c1O`, the compound was classed as inactive.

Regarding `CC(C)COC(=O)COc1cc(Cl)c(Cl)cc1Cl`, the compound was classed as inactive.

Consider `COC(C)(C)OC`, for which the outcome was inactive.

Take `c1ccc(CCCc2ccncc2)cc1`: the result was inactive.

`O=P(O)(O)Oc1ccccc1`: the compound was classed as inactive.

As to `O=NN(CCCl)C(=O)NCCCl`, the outcome was inactive.

In the case of `O=C(O)CCCc1c[nH]c2ccccc12`, the call was inactive.

As to `COc1cc(NS(=O)(=O)c2ccc(N)cc2)nc(C)n1`, the result was inactive.

Consider `CC1CCc2nccnc21` (stereo not given), for which the compound was called inactive.

With `CCCCC(CC)COS(=O)(=O)O` (stereo not given), the result was inactive.

As to `CCCCCCCCCCCCCOC(=O)CCSCCC(=O)OCCCCCCCCCCCCC`, the fluorescence, % of fluorescent control was 0.0989% [at 18.6 µM].

For the compound `CC1=CC[C@@]23C[C@@H]1C(C)(C)[C@@H]2CC[C@H]3C`, the compound was classed as inactive.

With `NC(=O)c1ccccc1[N+](=O)[O-]`, the compound was called inactive.

In the case of `Cc1ccc(N(CCO)CCO)cc1`, the compound was classed as inactive.

`CC(=O)C(=O)CC(C)C`: the result was inactive.

For the compound `O=C(/C=C/c1ccc([N+](=O)[O-])cc1)c1ccccc1`, the call was inactive.

As to `CC1CCCO1` (stereo not given), the result was inactive.

`CC(C)Cc1ccc(CC(=O)O)cc1`: the outcome was inactive.

For `Cc1ccc2c(c1[N+](=O)[O-])C(=O)c1ccccc1C2=O`, the call was inactive.

As for `CC(=O)NCCO`, the compound was called inactive.

For `CCCCCCCC/C=C\CCCCCCCC(=O)OCCO`, the call was inactive.

Regarding `Nc1ccc(N=Nc2ccc(N)cc2)cc1`, the result was inactive.

Take `CNS(=O)(=O)c1cc(C(=O)N2CCC(CCN3C4CCC3CC(n3c(C)nc5ccccc53)C4)(c3cccc(F)c3)CC2)c(Cl)cc1F` (stereo not given): the compound was classed as inactive.

For `OCC(CO)n1cnc(-c2ccc(F)cc2)c1-c1ccnc(Oc2ccccc2)n1`, the call was inactive.

With `Nc1ccc(NC(=O)c2ccc(N)cc2)cc1`, the outcome was inactive.

As for `CC(C)CC(O)CC(C)C`, the result was inactive.

As for `CC(O)Cn1cnc2c1c(=O)n(C)c(=O)n2C` (stereo not given), the fluorescence, % of fluorescent control was 0.243% [at 18.6 µM].

On to `CC(C)(C)NCC(O)COc1cccc2c1C[C@H](O)[C@H](O)C2` (stereo not given in full), for which the fluorescence, % of fluorescent control is 0.19% [at 18.6 µM].

On to `Nc1ccn([C@H]2CS[C@@H](CO)O2)c(=O)n1`, for which the result was inactive.

As to `CCCCCCCC(=O)OCCCCCC`, the compound was called inactive.
